CtBP-E1A inh – CtBP/E1A binding inhibition. AlphaScreen GST-E1A/His-CtBP binding, 1536-well; stronger effect = lower value. activity change, % (test concentration not listed). hit rate 0.49% among 340,000. AID 651724; also: % is scaled to controls: 0 for no effect and ±100 for the full control effect
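GST-E1A and His-tagged CtBP (125 nM each as 5X stock) were preincubated with pin-transferred compound for 2 h at 37 °C in the dark, then glutathione donor and nickel acceptor beads were added for 1 h before AlphaScreen reading.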
Six1-Eya2 inh – blocks human Six1 binding to Eya2; Q15475+O00167; AlphaScreen GST-Six1/His-Eya2 binding, biochemical; stronger effect = lower value; activity change, % (test concentration not listed); hit rate 0.56% among 360,000; AID 651725; also: % is scaled to controls: 0 for no effect and ±100 for the full control effect
Target sequence (O00167 whole entry, looked up): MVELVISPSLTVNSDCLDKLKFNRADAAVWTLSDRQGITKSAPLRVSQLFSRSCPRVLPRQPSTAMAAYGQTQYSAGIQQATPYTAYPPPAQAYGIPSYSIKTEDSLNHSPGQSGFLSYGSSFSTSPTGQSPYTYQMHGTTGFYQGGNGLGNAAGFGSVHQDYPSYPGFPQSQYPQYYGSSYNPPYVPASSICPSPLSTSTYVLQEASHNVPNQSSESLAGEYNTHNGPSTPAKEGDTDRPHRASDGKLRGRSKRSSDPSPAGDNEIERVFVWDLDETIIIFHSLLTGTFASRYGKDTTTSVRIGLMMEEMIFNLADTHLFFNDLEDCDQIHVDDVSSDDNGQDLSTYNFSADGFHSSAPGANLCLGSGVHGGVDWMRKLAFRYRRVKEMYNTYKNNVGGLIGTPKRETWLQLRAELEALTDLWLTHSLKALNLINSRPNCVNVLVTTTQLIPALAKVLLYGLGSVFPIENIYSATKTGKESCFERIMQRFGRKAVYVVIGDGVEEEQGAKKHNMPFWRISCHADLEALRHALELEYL
Target sequence (Q15475 whole entry, looked up): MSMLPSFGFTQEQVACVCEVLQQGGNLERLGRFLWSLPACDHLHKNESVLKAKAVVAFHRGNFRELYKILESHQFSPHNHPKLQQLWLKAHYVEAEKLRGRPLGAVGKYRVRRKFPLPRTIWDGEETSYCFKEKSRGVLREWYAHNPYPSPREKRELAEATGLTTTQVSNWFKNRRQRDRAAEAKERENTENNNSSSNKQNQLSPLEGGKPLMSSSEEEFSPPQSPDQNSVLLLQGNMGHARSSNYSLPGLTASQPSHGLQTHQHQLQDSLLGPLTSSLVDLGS
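GST-Six1 + His-Eya2 (5X stock: 250/500 nM); Tris pH 8.0, 300 mM NaCl, 0.05% BSA, 0.02% Tween 20; GSH donor/Ni acceptor beads; 1 h 37 °C dark; AlphaScreen readout.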
MLL CXXC-DNA inh – inhibitors of human MLL CXXC domain-DNA interaction; MLL-CXXC / FITC-HOXA9 DNA fluorescence polarization; hit rate 0.037% among 290,000; Potency, µM (top dose mostly 115 µM), inactives show at the highest dose activity change, negative = inhibition, actives largely listed as inhibitors; AID 2662; active = well fitted inhibition curve with a large enough effect in the polarisation, with a control signal flat, not every such curve was filed as active; inconclusive = small, poorly fitted or top-dose-only effect, or effect the other way, or a change in a side signal; inactive = no such curve, though single readings can be large or run the other way; the % refers to the polarisation; also: potency is read from the fitted curve at half-maximal effect
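Fluorescence polarization: 7 uM MLL-CXXC (stock) preincubated 5 min with compounds, then 50 nM fluorescein-HOX-A9 DNA (stock) added; 30 min ambient. Buffer 50 mM Tris-HCl pH 7.5, 50 mM NaCl, 1 mM DTT, 0.05% BSA.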
GLS inhibitor – inhibitors of human glutaminase (GLS); Potency, µM (top dose mostly 45.5 µM), without a hit: top-dose activity change, negative = inhibition, usual class: inhibitors; GLS enzymatic activity, qHTS titration; O94925; hit rate 0.21% among 410,000; AID 624170; active = well fitted inhibition curve with a large enough effect; inconclusive = small, poorly fitted or top-dose-only effect, or another doubt; inactive = no such curve, though single readings can be large or run the other way; also: potency is read from the fitted curve at half-maximal effect; % is scaled to controls: 0 for no effect and ±100 for the full control effect
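hKGA; 45 mM KH2PO4 pH 8.2 + 0.02% Tween-20; cpd via pin tool; 1 mM Gln soln; GluOx/HRP/Amplex Red; RT 30 min; fluor. t0 & final.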
Menin MLL FP FL – displaces fluorescein MLL peptide from human menin | 290,000 tested, under 10 active | FP activity change, % at 61.4 µM | Fluorescence polarization, fluorescein-MLL peptide displacement from menin; active = well fitted curve in the direction sought with a large enough effect in the polarisation, not every such curve was filed as active; inconclusive = small, poorly fitted or top-dose-only effect, or effect the other way, or a change in a side signal; inactive = no such curve, though single readings can be large or run the other way; the % refers to the polarisation; also: % of control where 0% means no effect
Menin-MLL TR inh – inhibitors of human menin-MLL interaction, mutant MLL peptide; hit rate 0.23% among 270,000; O00255; Potency, µM (titrated, usually from 61.6 µM), for the others: at the top dose FP activity change, negative = inhibition, most hits filed as inhibitors; Menin + Texas Red MLL mutant peptide, fluorescence polarization; active = well fitted inhibition curve with a large enough effect in the polarisation, with a control signal flat, not every such curve was filed as active; inconclusive = small, poorly fitted or top-dose-only effect, or effect the other way, or a change in a side signal; inactive = no such curve, though single readings can be large or run the other way; the % refers to the polarisation; also: potency is read from the fitted curve at half-maximal effect; % of control where 0% means no effect
An asterisk follows results filed as active; [ ] = dose if it differs, or a comment. Sampled rows, rich in hits. Any-hit rate of the full collection: about 0.83%. Rule as the data show it, unless noted: active = activity change below about -65%; inconclusive = mostly about -30% to -63%; inactive = weaker than that.

How did O=C(NNC(=O)c1cccs1)c1ccccn1 do in these assays?
CtBP-E1A inh: inconclusive; Six1-Eya2 inh: -74.5*; GLS inhibitor: 18.2%

How did COc1cccc(/C=N/Nc2nn3cnnc3c3ccccc23)c1O do in these assays?
CtBP-E1A inh: -91.3*; Six1-Eya2 inh: -87.5*; MLL CXXC-DNA inh: -2.5%; GLS inhibitor: 4.4%; Menin MLL FP FL: 2.0; Menin-MLL TR inh: -0.4%

What do the screens show for `CCOC(=O)N1CCN(Cc2ccccc2Cl)CC1`?
CtBP-E1A inh: 5.5; Six1-Eya2 inh: 8.5; MLL CXXC-DNA inh: -0.5%; GLS inhibitor: -0.5%; Menin MLL FP FL: 2.8; Menin-MLL TR inh: -3.1%

Results for CCN(CC)c1ccc(/C=N/NC(=S)NC)c(O)c1 ?
CtBP-E1A inh: inconclusive; Six1-Eya2 inh: -89.6*; MLL CXXC-DNA inh: -1.5%; GLS inhibitor: 15.9%; Menin MLL FP FL: -2.5; Menin-MLL TR inh: -1.3%

What do the screens show for `COc1ccc(-c2c(N)cnc(C(=O)O)c2C)c(OCc2ccccc2)c1OC`?
CtBP-E1A inh: -7.8; Six1-Eya2 inh: -82.5*; GLS inhibitor: -0.2%

Results for O=C(c1ccccc1)c1nn(-c2ccccc2)c(=O)cc1C(F)(F)F ?
CtBP-E1A inh: -75.4*; Six1-Eya2 inh: inconclusive; MLL CXXC-DNA inh: 35.1%; GLS inhibitor: -10.0%; Menin MLL FP FL: 2.0; Menin-MLL TR inh: inconclusive

Results for O=Cc1ccc(O)c2ncccc12 ?
CtBP-E1A inh: -67.4*; Six1-Eya2 inh: -73.6*; MLL CXXC-DNA inh: 11.4%; GLS inhibitor: 12.7%; Menin MLL FP FL: 14.7; Menin-MLL TR inh: inconclusive

Results for Oc1c(CN2CCOCC2)cc(COCc2ccccc2)c2cccnc12 ?
CtBP-E1A inh: -88.2*; Six1-Eya2 inh: -91.5*; MLL CXXC-DNA inh: -0.3%; GLS inhibitor: -16.8%; Menin MLL FP FL: -1.8; Menin-MLL TR inh: -0.8%

How did CCOC(=O)N1CCc2c(sc3c2c(=O)n(-c2ccc(F)cc2)c(=O)n3CC(=O)c2ccc(Cl)cc2)C1 do in these assays?
GLS inhibitor: 3.3%

How did CCC(c1nnc(SCC(=O)Nc2cc(C)on2)o1)N(C)C (centres undefined) do in these assays?
CtBP-E1A inh: -91.2*; Six1-Eya2 inh: inconclusive; GLS inhibitor: 0.8%

Results for CO[C@]1(NC(=O)C2SC(=C(C(N)=O)C(=O)O)S2)C(=O)N2C(C(=O)O)=C(CSc3nnnn3C)CS[C@H]21 (some centres undefined) ?
MLL CXXC-DNA inh: -4.0%[51.4 µM]; GLS inhibitor: 34.0%[20 µM]; Menin MLL FP FL: -0.2[24.8 µM]; Menin-MLL TR inh: 12.3%[24.8 µM]

What do the screens show for `O=C(NCc1ccccc1Cl)c1ccc2c(c1)N(Cc1ccccc1)CCS2`?
GLS inhibitor: 13.8%

How did CC1=C(C#N)C(=O)NC(=O)/C1=C\c1ccc(-c2cc(C)c(C)cc2[N+](=O)[O-])o1 do in these assays?
CtBP-E1A inh: -1.7; Six1-Eya2 inh: -15.8; MLL CXXC-DNA inh: inconclusive; GLS inhibitor: 11.2µM*; Menin MLL FP FL: -7.8; Menin-MLL TR inh: inconclusive

How did O=C(Oc1ccc(Cl)c2cccnc12)c1ccco1 do in these assays?
CtBP-E1A inh: -83.0*; Six1-Eya2 inh: -87.6*; MLL CXXC-DNA inh: -12.2%; GLS inhibitor: 2.5%; Menin MLL FP FL: -1.2

How did CCCCCCCCCCCCCCCC(=O)O[C@@H]1CC(C)=C(\C=C/C(C)=C\C=C/C(C)=C\C=C\C=C(C)\C=C\C=C(C)\C=C\C2=C(C)C[C@@H](OC(=O)CCCCCCCCCCCCCCC)CC2(C)C)C(C)(C)C1 do in these assays?
GLS inhibitor: 0.1%

Results for Cc1ccc(Cn2c3ccccc3c3cnn(CC(=O)N4CCCCCC4)c(=O)c32)cc1 ?
GLS inhibitor: 6.1%

What do the screens show for `COc1ccccc1Cn1c(=S)[nH]c2cc(C(=O)NCC3CCCO3)ccc2c1=O` (centres undefined)?
CtBP-E1A inh: 3.3; Six1-Eya2 inh: 13.4; MLL CXXC-DNA inh: 7.8%; GLS inhibitor: 51.0%; Menin MLL FP FL: 0.5; Menin-MLL TR inh: -19.1%

How did CCOc1cc(N2CCOCC2)c(OCC)cc1NC(=O)C(C)C do in these assays?
CtBP-E1A inh: -4.5; Six1-Eya2 inh: 4.2; MLL CXXC-DNA inh: -5.1%; GLS inhibitor: -13.6%; Menin MLL FP FL: -3.7

What do the screens show for `CN(C1CCS(=O)(=O)C1)S(=O)(=O)c1cccs1` (centres undefined)?
CtBP-E1A inh: 8.9; Six1-Eya2 inh: -1.6; GLS inhibitor: -10.3%

Source: PubChem BioAssay (National Center for Advancing Translational Sciences (NCATS))
